This note sets out measurements from PubChem BioAssay (NCATS).

Values joined by “and” are separate entries in the source; they are usually repeats but may differ in a detail not shown here. Equal values may be shown once. Results filed as inconclusive are left out. Active and inactive are the calls of the source. Unless noted, the call rests on the fitted dose curve; in most records, active means well fitted curve in the direction sought with a large enough effect; inconclusive means small, poorly fitted or top-dose-only effect, or another doubt; inactive means no such curve, though single readings can be large; an effect the other way counts as inactive or inconclusive.

Test [1] addresses Ferritin light chain (Equus caballus) (UniProt P02791). In words: qHTS Validation Assay for Identification of Novel General Anesthetics (AID 2323). Further: series mostly up to about 77 µM; on the % scale 0 is the no-effect control and ±100 the full control effect. Summed up: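 Normalized fluorescence response, scaled between free 1-AMA and 1-AMA/apoferritin complex, fitted to a four-parameter Hill equation for concentration-effect values. Binding mix: 10 uM horse-spleen apoferritin, 50% saturated 1-AMA in PBS; read 380/535 nm after 10 min.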
In general terms: In qHTS, concentration-response curves come from the screen itself.

Test [2] can be described thus: qHTS for differential inhibitors of proliferation of Plasmodium falciparum line 7G8 (AID 1815).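 Further: parasite growth measured after three days of incubation.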 Further: potency means the concentration at half of the fitted maximal effect.
The nature of test [3]: qHTS for differential inhibitors of proliferation of Plasmodium falciparum line Dd2 (AID 1882). Further: nearly all actives have a fitted effect of over 65% in size. Further: potency means the concentration at half of the fitted maximal effect. The note with it: Potency: Plasmodium falciparum Dd2 proliferation inhibition. Summed up:
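RBC culture, 0.3% parasitemia / 2.5% Hct final; cpd added by pin tool in DMSO; 72 h, 37 C, 5% CO2; lysis buffer + SYBR Green I, o/n RT dark; FI 485/535; norm. to artemisinin 0.29 uM and DMSO.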

Test [4] in a line: qHTS for Activators of Parkin Expression: LOPAC Validation Assay (FLuc Reporter) (AID 720573;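 further: 0% = DMSO and 100% = positive control compounds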). The method in brief:
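Readout is FLuc luminescence from neuronal reporter cells (Parkin promoter, FLuc plus NLuc) after 24 h compound exposure in dose response. Values normalized to neutral DMSO and positive-control compounds.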

Test [5] can be described thus: Cell Viability - H-4-II-E (AID 543).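 Further: cells exposed to compound for 40 hours; on the % scale 0 is the no-effect control and ±100 the full control effect; nearly all actives have a fitted effect of over 35% in size.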 Summed up: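 qHTS, rat hepatoma H-4-II-E, 1500 cells/well; 40 hr compound exposure, 37 °C; CellTiter-Glo ATP luminescence after 20 min RT; AC50 by standard Hill fit.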
Test [6] is described as follows: Cell Viability - SH-SY5Y (AID 544).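 Further: cells exposed to compound for 40 hours; 0% = DMSO alone and -100% = 100 µM tamoxifen; nearly all actives have a fitted effect of over 55% in size.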 The method in brief:
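SH-SY5Y, 1500 cells/well, 5 hr pre-incubation 37 °C; cpd 40 hr 37 °C; CellTiter-Glo 20 min RT; luminescence (ATP) read. qHTS concentration-response, Hill fit → AC50. Tamoxifen, doxorubicin as positive controls.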

Test [7] addresses Estrogen receptor (Homo sapiens) (UniProt P03372). In words: qHTS assay for small molecule antagonists of estrogen receptor alpha signaling (AID 588513; active means well fitted curve in the direction sought with a large enough effect in the signal ratio, with a control signal flat, not every such curve was filed as active; the % refers to the signal ratio; further: on the % scale 0 is the no-effect control and ±100 the full control effect). Summed up:
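Antagonist-mode qHTS in ER-alpha-UAS-bla HEK 293 cells: compound titration, 0.5nM estradiol for 18 h, CCF4 fluorescence, Hill-derived IC50.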

In test [8] the target is Bile acid receptor (Homo sapiens) (UniProt Q96RI1). In words: qHTS assay for small molecule antagonists of farnesoid X receptor signaling (AID 588526; calls by dose curve; further: on the % scale 0 is the no-effect control and ±100 the full control effect). The method in brief: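 Antagonist mode: titrated compounds tested against chenodeoxycholic acid stimulation (normalized to 50 uM CDCA and DMSO) in GeneBLAzer HEK293T cells for 16 h. Beta-lactamase read by CCF4 fluorescence; IC50 from Hill fits.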
Bile acid receptor (Homo sapiens), sequence (Q96RI1 whole entry, looked up): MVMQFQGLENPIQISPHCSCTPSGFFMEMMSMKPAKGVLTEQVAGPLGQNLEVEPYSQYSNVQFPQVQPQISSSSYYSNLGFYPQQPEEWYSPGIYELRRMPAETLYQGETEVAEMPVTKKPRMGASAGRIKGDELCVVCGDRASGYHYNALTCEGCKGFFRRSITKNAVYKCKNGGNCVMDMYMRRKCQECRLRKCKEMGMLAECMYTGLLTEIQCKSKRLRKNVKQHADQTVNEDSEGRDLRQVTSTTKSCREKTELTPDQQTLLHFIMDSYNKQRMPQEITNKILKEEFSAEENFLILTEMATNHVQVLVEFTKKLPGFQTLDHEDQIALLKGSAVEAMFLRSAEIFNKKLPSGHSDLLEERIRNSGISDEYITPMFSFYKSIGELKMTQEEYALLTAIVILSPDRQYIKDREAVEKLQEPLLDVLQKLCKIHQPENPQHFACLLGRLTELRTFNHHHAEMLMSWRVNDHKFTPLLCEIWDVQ

The target in test [9] is Glucocorticoid receptor (Homo sapiens) (UniProt P04150). The test can be described thus: qHTS assay for small molecule agonists of glucocorticoid receptor signaling (AID 588532; active means well fitted curve in the direction sought with a large enough effect in the signal ratio, with a control signal flat; the % refers to the signal ratio;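 further: 100% = dexamethasone at 0.1 µM and 0% = DMSO only wells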). As to conditions: HeLa MMTV-bla, beta-lactamase ratio, agonist, 18 h; stronger effect = higher value; percent of dexamethasone control, DMSO zero. The method in brief: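 Cells were plated and rested 3-5 h at 37 C, compounds were added in titration and incubated 18 h, then CCF4 substrate was loaded for 2 h at RT before reading blue/green fluorescence. EC50 came from Hill-equation fitting.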
Glucocorticoid receptor (Homo sapiens), sequence (P04150 whole entry, looked up): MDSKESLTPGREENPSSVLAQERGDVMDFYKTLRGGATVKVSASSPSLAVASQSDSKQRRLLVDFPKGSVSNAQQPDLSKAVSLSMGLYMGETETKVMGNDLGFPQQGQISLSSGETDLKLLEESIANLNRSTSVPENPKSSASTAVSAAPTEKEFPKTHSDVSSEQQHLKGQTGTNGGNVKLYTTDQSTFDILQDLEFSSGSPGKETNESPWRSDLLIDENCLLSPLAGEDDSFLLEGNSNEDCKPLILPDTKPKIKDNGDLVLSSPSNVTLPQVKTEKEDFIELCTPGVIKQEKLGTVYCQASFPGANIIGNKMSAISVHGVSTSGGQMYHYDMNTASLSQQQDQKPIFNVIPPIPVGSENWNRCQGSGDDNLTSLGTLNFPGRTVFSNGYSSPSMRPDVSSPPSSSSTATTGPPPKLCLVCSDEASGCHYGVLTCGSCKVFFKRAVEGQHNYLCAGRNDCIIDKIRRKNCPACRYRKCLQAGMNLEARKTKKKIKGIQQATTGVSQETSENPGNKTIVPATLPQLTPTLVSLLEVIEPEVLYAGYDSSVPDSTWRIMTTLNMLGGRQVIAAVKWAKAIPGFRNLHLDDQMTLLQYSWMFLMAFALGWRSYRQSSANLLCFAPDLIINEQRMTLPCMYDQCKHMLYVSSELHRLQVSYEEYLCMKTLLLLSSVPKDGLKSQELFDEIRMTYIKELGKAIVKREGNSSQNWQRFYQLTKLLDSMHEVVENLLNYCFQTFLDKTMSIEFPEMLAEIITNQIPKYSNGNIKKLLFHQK

Test [10] can be described thus: qHTS assay for small molecule agonists of retinoid X receptor alpha signaling (AID 588544; calls by dose curve;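 on activation: 0% = DMSO basal wells and 100% = reference agonist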). The note with it: HEK293T RXRa-UAS-bla, beta-lactamase reporter, 18 h; 530 nm emission.
In test [11] the target is Retinoic acid receptor RXR-alpha (Homo sapiens) (UniProt P19793). Described as above.
Retinoic acid receptor RXR-alpha (Homo sapiens), sequence (P19793 whole entry, looked up): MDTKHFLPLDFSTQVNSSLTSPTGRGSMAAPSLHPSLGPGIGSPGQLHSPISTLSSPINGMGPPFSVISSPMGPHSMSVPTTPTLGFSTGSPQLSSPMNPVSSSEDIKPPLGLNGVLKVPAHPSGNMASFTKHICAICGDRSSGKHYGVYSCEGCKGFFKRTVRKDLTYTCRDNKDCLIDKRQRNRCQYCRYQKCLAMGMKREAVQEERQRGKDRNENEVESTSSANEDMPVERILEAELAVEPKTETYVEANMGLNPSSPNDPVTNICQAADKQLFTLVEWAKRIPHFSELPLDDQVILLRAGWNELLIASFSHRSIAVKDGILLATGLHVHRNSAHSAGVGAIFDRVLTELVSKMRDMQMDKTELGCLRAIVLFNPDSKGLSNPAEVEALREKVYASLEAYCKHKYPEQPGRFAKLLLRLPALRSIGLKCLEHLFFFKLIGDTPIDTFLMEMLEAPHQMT
A short description of test [12]: qHTS assay for environmental chemicals that activate the Aryl hydrocarbon Receptor (AhR) signaling pathway (AID 651777). Further: % of control where 0% means no effect; nearly all actives have a fitted effect of over 15% in size. As to conditions: 1A2-DRE human hepatoma cells, luciferase, 24 h; activation: stronger effect = higher value. Summed up:
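Quantitative HTS in stably transfected human liver-derived cells whose luciferase gene sits downstream of the CYP1A2 promoter and dioxin response element. After 24 hr exposure at 37 C, One-Glo luminescence was measured.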

For test [13], the target named is Nuclear receptor subfamily 1 group I member 2 (Rattus norvegicus) (UniProt Q9R1A7). In words: qHTS assay for small molecule activators of the rat pregnane X receptor (rPXR) signaling pathway (AID 651751; call rule not given here; further: 0% is about no effect). The note with it: rPXR reporter cells, luciferase (One-Glo), 24 h.
Nuclear receptor subfamily 1 group I member 2 (Rattus norvegicus), sequence (Q9R1A7 whole entry, looked up): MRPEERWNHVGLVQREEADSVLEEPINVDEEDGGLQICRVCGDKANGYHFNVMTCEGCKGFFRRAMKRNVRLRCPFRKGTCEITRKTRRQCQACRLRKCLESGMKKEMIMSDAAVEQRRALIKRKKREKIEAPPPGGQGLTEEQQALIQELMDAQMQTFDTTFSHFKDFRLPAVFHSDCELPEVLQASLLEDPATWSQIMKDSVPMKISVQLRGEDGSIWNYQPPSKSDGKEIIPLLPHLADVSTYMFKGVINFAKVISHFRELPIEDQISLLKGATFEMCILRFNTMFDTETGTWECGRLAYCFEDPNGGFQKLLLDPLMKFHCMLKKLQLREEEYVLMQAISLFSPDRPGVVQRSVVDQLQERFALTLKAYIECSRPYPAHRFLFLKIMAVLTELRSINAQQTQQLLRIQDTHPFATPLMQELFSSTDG
Test [14] can be described thus: qHTS assay for small molecule activators of the human pregnane X receptor (PXR) signaling pathway (AID 720659; call rule not given here; further: 0% is about no effect).
Test [15] can be described thus: Cell Viability - LYMP2-012 (AID 982).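 Further: cellular ATP by luciferase luminescence where a drop means cytotoxicity; cells exposed to compound for one day before reading; 0% = DMSO only and full loss = 92 µM tetraoctylammonium bromide; nearly all actives have a fitted effect of over 55% in size.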
A short description of test [16]: Cell Viability - LYMP2-018 (AID 985).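 Further: plate controls were DMSO only for no effect and tetraoctylammonium bromide at 92 µM for full effect; nearly all actives have a fitted effect of over 50% in size.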 The method in brief: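 2500 cells/well; 5 hr 37 C; cmpd 24 hr 37 C, complete medium; CellTiter-Glo 30 min RT; luminescence. Tetraoctylammonium bromide positive control. AC50 via Hill fit.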
A short description of test [17]: Cell Viability - LYMP2-020 (AID 986).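 Further: series mostly up to about 92 µM; cells exposed to compound for 24 h at 37 °C; plate controls were DMSO only for no effect and tetraoctylammonium bromide at 92 µM for full effect; nearly all actives have a fitted effect of over 55% in size.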 Summed up:
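qHTS, 2500 cells/well; 5 hr then 24 hr compound exposure, 37 C; CellTiter-Glo luminescence after 30 min RT; ATP decrease taken as cytotoxicity; AC50 via Hill equation; tetraoctylammonium bromide positive control.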

Test [18] has as its target Vitamin D3 receptor (Homo sapiens) (UniProt P11473). In words: qHTS assay for small molecule antagonists of vitamin D receptor signaling (AID 588541; calls by dose curve;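 further: receptor activated by calcitriol during compound treatment; series mostly up to about 77 µM; on the % scale 0 is the no-effect control and ±100 the full control effect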). Summed up:
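VDR-UAS-bla HEK293T cells in 2% charcoal-stripped FBS were stimulated with 1-alpha,25-dihydroxyvitamin D3 (3 nM final) plus compound for 16 h at 37 C. The beta-lactamase CCF4 readout was normalized to 50 nM agonist and DMSO, and Hill fits gave IC50.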

Test [19] shares this target. The test can be described thus: qHTS assay for small molecule agonists of vitamin D receptor signaling (AID 588543; calls by dose curve;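 further: 0% = DMSO basal and 100% = reference agonist control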). The method in brief: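 Measured: β-lactamase reporter activity (CCF4, 405 nm excitation, 460/530 nm emission) in HEK293T VDR-UAS-bla cells after 16 h compound exposure at 37 °C. Normalization against 50 nM 1α,25-dihydroxyvitamin D3 and DMSO; Hill-fit EC50.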

Test [20] in a line: qHTS assay for small molecule activators of the nuclear factor-kappa B (NF-kB) signaling pathway (AID 651749; active means well fitted activation curve with a large enough effect in the signal ratio; the % refers to the signal ratio; further: series mostly up to about 77 µM; % of control where 0% means no effect). The note with it: NF-kB-bla ME-180 cells, beta-lactamase FRET ratio, 16 h; activation: stronger effect = higher value. The method in brief:
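NF-kB-bla ME-180 cells, 2,000/well; 23 nL compound or DMSO pinned; 16 hr, 37C/5% CO2; beta-lactamase FRET read-out.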

Estrogen receptor (Homo sapiens), sequence (P03372 whole entry, looked up): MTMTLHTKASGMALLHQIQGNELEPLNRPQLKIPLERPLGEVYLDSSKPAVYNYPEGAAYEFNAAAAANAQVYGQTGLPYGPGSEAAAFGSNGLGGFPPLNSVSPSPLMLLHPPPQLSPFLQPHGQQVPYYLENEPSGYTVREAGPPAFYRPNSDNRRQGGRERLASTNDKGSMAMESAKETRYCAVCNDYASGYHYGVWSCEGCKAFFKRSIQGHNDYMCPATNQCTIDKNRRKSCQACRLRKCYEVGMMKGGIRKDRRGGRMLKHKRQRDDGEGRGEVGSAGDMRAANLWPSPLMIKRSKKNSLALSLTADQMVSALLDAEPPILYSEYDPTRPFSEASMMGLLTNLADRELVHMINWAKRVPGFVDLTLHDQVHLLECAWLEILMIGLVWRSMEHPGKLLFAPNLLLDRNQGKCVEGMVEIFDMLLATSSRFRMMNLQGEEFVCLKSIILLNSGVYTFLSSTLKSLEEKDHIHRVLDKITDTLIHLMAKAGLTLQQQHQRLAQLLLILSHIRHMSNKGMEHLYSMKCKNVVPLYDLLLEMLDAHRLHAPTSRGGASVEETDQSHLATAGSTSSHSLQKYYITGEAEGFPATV
Ferritin light chain (Equus caballus), sequence (P02791 2-175 limits assumed): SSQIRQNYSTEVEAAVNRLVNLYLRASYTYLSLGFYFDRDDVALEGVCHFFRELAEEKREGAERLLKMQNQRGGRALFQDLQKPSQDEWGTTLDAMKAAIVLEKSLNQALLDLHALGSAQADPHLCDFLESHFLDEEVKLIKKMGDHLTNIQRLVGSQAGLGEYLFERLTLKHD
Vitamin D3 receptor (Homo sapiens), sequence (P11473 whole entry, looked up): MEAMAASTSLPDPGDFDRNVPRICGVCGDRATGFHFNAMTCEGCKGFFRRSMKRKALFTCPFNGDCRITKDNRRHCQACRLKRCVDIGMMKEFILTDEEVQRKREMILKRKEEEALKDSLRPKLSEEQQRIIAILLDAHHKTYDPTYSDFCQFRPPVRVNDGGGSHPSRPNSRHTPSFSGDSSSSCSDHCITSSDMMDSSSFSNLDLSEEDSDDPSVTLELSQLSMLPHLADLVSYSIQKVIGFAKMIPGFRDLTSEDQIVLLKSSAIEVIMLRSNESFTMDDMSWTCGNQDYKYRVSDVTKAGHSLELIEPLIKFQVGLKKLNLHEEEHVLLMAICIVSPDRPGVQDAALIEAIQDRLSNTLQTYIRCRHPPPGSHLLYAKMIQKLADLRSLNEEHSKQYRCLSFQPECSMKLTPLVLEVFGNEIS

As for `Nc1nc(N)c2nc(CNc3ccc(C(=O)NC(CCC(=O)O)C(=O)O)cc3)cnc2n1` (configuration not stated), the compound was called inactive in [1].
For the compound `CN1C2CCC1CC(OC(=O)C(CO)c1ccccc1)C2` (configuration not stated), the Potency result in [2] and in test [3] was “inactive” in each case.
As for `CC(C)NC[C@H](O)COc1cccc2[nH]ccc12`, the call in test [4] was inactive.
Take `CC(C)COC(=O)c1ccccc1C(=O)OCC(C)C`: the compound was called inactive in test [5], in test [6], in test [11] and in [14]. Besides, the Potency result in [7] and in test [8] was “inactive” in each case. Moreover, the figures for the activation in [9] and in test [12] were -1.08% (inactive) and 0.543% (inactive), respectively. For the same compound, the max response is -12.5% in test [10] and -3.74% (inactive) in [13].
For the compound `N#C/C(=C\c1ccc(O)c(O)c1)C(=O)NCCCNC(=O)/C(C#N)=C/c1ccc(O)c(O)c1`, the Potency in test [2] was 2.82 µM (active); in [3], 3.16 µM (active).
With `Oc1ccccc1O`, in test [4], the compound was classed as inactive.
The same measure, in the same setting: the result for `O=c1oc(Cl)c(Cl)c2ccccc12` reads “inactive”.
Consider `CN1[C@@H](CC(=O)c2ccccc2)CCC[C@H]1C[C@H](O)c1ccccc1`, for which the Potency was 6.31 µM (active) in [2] and 8.91 µM (active) in test [3].
As to `CC(=O)/C=C/c1ccccc1`, the call in test [5], in test [6], in [15], in [16], in test [17] and in test [18] was inactive. The result in [11] and in test [14] was inactive. Besides, in [19], the Potency result was “inactive”. For the same compound, the max response in test [10] was -2.3%; in test [13], -0.846% (inactive). The activation in test [20] was -1.47% (inactive); in test [12] it was -0.449% (inactive).
Regarding `COC1=CC(=O)OC(CCc2ccc3c(c2)OCO3)C1` (configuration not stated), the Potency entry in [7] and in test [8] was “inactive” each time. Moreover, the activation was 3.34% (inactive) in test [9], -0.795% (inactive) in test [20] and 9.51% (inactive) in test [12].
Take `Oc1ccccc1Cl`: the compound was classed as inactive in test [5], in [6], in test [15], in test [16], in test [17] and in test [18]. The outcome in [11] and in test [14] was inactive. The Potency entry in [19] is “inactive”. The values for the max response in [10] and in test [13] were 8.5% and 0.452% (inactive), respectively. The activation in [20] was -1.13% (inactive); in test [12], 0.249% (inactive).
With `c1ccc(Nc2ccc3ccccc3c2)cc1`, the result in test [15], in [16] and in test [17] was inactive. Besides, the Potency entry in test [7] and in test [8] was “inactive” each time. Further, the activation was -2.76% (inactive) and -2.2% (inactive) in [9]; 0.513% (inactive) and 2.05% (inactive) in test [20].
Regarding `Nc1nc2[nH]c(=O)cnc2c(=O)[nH]1`, the outcome in test [1] was inactive.
In the case of `Nc1nc2ccc(Cl)cc2c2nc(-c3ccco3)nn12`, in test [1], the compound was classed as inactive.
In the case of `c1ccc2c(c1)-c1cccc3cccc-2c13`, the outcome in test [5], in test [6], in test [15], in [16], in test [17] and in test [18] was inactive. The Potency result in test [19] was “inactive”. Further, the activation in [20] was 0.379% (inactive).
Consider `CCOC(=O)c1ccccc1N`, for which the compound was classed as inactive in [5], in [6], in [15], in [16], in [17] and in test [18]. Also, the compound was classed as inactive in test [11] and in [14]. Moreover, the Potency result in [7], in test [8] and in test [19] was “inactive” in each case. The results for the activation in [9] and in [12] were 0.622% (inactive) and 1.49% (inactive), respectively. In addition, the max response in test [10] was -10.9%; in test [13], -1.87% (inactive).
For `CCCCCCCCCC[Si](C)(C)CCC(=O)NC(Cc1ccc(C)cc1)c1ccccc1` (configuration not stated), the results for the Potency in [2] and in test [3] were 3.55 µM (active) and 5.01 µM (active), respectively. For the same compound, the compound was classed as inactive in test [1].
For the compound `COc1ccc2c(c1)CCC1C2CC[C@@]2(C)C1CC[C@@H]2NCCCCCCN1C(=O)C=CC1=O` (some centres not stated), in [4], the outcome was inactive.
